According to PubChem BioAssay AID1671202 (University of Kansas High Throughput Screening Laboratory, 2021):
Hit rate of the full screen: of about 190,000 compounds, about 6,900 (3.6%) were called active. Shown is part of a subset that was picked to be rich in actives. Values without a mark were called inactive. No stated cut-off is given here; in the data, active means inhibition above about 50%; inactive means the rest.

What follows are compounds tested against Huntingtin (Homo sapiens) (UniProt P42858) (assay: mutant huntingtin-calmodulin interaction inhibitors – biochemical, AlphaScreen, primary screen (AID 1671202;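 on inhibition: 0% = both proteins with DMSO and 100% = one protein alone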)). Details: AlphaScreen His-mHTT/GST-CaM binding, luminescence; at 15 µM, stronger effect = higher value.
Huntingtin (Homo sapiens), sequence (P42858 whole entry, looked up, stated change not applied): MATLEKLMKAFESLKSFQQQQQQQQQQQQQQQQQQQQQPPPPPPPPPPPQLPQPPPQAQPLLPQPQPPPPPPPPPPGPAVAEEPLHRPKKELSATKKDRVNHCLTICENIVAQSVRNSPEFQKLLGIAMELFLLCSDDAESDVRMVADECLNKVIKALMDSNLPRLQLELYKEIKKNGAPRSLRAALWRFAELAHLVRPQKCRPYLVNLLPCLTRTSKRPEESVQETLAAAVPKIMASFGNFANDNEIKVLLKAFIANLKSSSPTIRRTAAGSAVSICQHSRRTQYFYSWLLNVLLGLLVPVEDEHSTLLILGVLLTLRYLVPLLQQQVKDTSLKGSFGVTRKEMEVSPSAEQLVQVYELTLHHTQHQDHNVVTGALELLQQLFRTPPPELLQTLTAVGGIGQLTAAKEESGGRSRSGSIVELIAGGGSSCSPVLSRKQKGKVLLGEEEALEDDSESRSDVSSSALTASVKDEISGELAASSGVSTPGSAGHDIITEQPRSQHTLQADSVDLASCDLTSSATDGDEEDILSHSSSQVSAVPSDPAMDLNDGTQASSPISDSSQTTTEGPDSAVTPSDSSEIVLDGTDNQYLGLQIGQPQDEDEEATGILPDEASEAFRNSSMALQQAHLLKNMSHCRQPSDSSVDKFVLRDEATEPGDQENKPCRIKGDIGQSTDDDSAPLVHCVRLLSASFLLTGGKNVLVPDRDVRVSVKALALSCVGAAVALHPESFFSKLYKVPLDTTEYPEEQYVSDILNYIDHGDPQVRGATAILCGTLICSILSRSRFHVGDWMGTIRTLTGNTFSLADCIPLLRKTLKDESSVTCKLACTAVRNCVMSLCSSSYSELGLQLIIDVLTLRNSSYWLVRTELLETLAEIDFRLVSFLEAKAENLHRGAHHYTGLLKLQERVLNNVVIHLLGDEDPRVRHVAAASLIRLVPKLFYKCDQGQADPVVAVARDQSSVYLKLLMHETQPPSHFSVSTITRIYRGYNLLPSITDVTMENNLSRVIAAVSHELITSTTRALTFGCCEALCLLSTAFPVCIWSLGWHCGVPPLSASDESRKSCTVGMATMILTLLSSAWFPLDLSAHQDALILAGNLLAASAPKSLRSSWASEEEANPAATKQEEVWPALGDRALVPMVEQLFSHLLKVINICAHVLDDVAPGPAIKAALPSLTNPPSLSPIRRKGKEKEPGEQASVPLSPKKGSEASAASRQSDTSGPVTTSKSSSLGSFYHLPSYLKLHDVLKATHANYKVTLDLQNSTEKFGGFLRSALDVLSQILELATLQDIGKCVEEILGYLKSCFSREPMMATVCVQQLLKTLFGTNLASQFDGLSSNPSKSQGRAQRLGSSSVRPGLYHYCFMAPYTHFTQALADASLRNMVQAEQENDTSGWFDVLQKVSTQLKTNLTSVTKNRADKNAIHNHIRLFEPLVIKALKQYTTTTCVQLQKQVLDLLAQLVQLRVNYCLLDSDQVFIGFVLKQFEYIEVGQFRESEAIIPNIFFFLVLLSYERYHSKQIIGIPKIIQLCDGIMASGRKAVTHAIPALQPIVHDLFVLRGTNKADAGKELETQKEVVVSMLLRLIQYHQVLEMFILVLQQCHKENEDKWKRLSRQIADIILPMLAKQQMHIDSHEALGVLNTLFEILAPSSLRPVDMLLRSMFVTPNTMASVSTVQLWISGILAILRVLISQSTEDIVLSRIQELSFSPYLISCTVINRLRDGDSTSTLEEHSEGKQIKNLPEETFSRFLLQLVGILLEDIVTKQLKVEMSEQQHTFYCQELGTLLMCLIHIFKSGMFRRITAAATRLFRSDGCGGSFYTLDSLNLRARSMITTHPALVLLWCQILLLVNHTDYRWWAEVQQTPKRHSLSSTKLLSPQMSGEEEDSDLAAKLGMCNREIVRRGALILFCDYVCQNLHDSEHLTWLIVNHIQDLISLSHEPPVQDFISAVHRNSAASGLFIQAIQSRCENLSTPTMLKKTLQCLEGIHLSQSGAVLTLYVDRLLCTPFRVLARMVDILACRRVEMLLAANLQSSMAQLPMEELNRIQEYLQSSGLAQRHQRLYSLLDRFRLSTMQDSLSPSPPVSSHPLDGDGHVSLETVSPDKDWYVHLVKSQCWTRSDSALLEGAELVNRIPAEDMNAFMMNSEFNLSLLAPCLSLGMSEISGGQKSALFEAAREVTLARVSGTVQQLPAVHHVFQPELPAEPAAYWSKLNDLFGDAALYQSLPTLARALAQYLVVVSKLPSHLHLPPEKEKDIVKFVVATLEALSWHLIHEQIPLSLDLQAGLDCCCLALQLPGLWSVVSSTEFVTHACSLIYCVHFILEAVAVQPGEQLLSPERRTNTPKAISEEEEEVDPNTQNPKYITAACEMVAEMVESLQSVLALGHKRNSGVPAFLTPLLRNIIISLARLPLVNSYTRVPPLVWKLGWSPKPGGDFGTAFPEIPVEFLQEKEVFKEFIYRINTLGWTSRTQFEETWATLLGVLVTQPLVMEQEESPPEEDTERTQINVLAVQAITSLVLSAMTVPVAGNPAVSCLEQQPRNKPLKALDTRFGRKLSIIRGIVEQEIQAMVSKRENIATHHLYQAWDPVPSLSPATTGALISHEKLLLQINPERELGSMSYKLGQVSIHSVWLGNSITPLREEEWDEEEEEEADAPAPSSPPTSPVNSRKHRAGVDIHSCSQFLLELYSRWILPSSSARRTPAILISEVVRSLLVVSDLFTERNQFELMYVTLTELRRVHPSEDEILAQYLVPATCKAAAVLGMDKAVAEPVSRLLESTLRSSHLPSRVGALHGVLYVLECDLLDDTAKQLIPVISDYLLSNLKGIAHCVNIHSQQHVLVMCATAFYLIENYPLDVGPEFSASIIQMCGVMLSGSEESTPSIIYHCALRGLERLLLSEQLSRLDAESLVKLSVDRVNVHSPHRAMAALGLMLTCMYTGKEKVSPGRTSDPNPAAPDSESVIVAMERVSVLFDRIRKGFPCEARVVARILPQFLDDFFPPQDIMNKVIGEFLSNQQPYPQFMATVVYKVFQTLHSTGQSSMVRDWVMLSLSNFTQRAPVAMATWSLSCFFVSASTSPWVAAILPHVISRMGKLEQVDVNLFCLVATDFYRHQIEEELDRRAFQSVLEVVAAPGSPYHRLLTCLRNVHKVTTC
`O=S(=O)(c1cc(Br)ccc1Br)N1CCOCC1` gave an inhibition of -4%.
Compound `O=[N+]([O-])c1ccc(SCCO)c2ncccc12` has an inhibition of 6%.
With `O=C1C2CC=CCC2C(=O)N1c1ccc(F)c([N+](=O)[O-])c1` (stereo not drawn) the inhibition was -1%.
In the case of `CCOc1ccccc1C(=O)NCc1ccc2c(c1)cc(C)n2C`, the inhibition is reported as 38.2%.
`Cc1ccc(NC(=O)Cn2cccc2-c2nnc(C3CCC3)o2)cc1` gave an inhibition of 12.1%.
`CCCCN(CC)S(=O)(=O)c1ccc(Cl)cc1` showed an inhibition of -36.2%.
Work on `Cc1ccc(C(=O)N2CCN(c3ccccc3)CC2)c(Cl)c1` yielded an inhibition of 2.2%.
`O=S(=O)(c1ccc(Cl)cc1)N1CCSC1c1ccccc1Cl` (stereo not drawn) showed an inhibition of -18%.
With `CCCC(=O)N1CCC2(C1)C(=O)Nc1ccccc12` (stereo not drawn) the inhibition was 0.5%.
In the case of `O[C@@H]1C[C@H](c2ccccc2)N(Cc2cccs2)C[C@H]1n1cc(C2CC2)nn1`, the inhibition is reported as 19.2%.
`COc1ccc(C(=O)Nc2cccc(NC(=O)c3ccc(Cl)cc3Cl)c2)cc1` was tested, and the inhibition was 4.1%.
Compound `Cc1cc2[nH]c(C(=O)Nc3ccccc3F)c(CN3CCOCC3)c2s1` has an inhibition of 23%.
With `COc1cc(C(=O)Nc2cccc3nsnc23)cc(OC)c1OC` the inhibition was -8.5%.
Compound `COc1ccc(N2CCN(CC(O)COC34CC5CC(CC(C5)C3)C4)CC2)cc1` (stereo not drawn) has an inhibition of 27.7%.
With `O=C1c2ccccc2C(=O)c2c(NC3CCCCC3)cccc21` the inhibition was 73% (active).
In the case of `COc1ccc2c(c1)OCC/C2=N\OC(=O)c1cc(Cl)ccc1OC`, the inhibition is reported as “inactive”.
`CC(C)C[C@@H](COc1ccccc1)N1CCN(CC(C)C)CCC1=O` was tested, and the inhibition was 5.6%.
With `Cc1cccc(-c2cc(C3CCN(S(=O)(=O)c4ccc(C#N)cc4)CC3)[nH]n2)c1` the inhibition was 9.71%.
`O=C(NCc1ccco1)Nc1c[nH]c2ccccc12` showed an inhibition of 3%.
In the case of `CC(Oc1ccccc1)C(=O)Nc1nc(-c2ccccc2)cs1` (stereo not drawn), the inhibition is reported as -30%.
`COc1ccc(C(=O)NCCc2nc3ccccc3n2Cc2ccccc2C)cc1OC` was tested, and the inhibition was 77% (active).
With `COc1ccc(OC)c(C2C3=C(CC(C)(C)CC3=O)Nc3ccccc3N2C(C)=O)c1` (stereo not drawn) the inhibition was 8.9%.
Compound `Cc1cccc2[nH]c(S(=O)(=O)Cc3ccc(F)cc3Cl)nc12` has an inhibition of -2%.
`CCOc1ccc(CC(=O)N2CCCC3(C2)Nc2cccnc2NC3=NC2CCCC2)cc1` (stereo not drawn) gave an inhibition of 11.4%.
`COc1ccc(-c2cn3ccn(-c4ccc(F)c(Cl)c4)c(=O)c3n2)cc1OC` was tested, and the inhibition was -2.4%.
`COc1ccc(CN2CCc3nc(Nc4ccc5c(c4)OCCO5)ncc3C2)cc1` was tested, and the inhibition was 55.6% (active).
`Cn1c(C2CCN(C(=O)Cc3ccccc3)C2)nc2ccncc21` (stereo not drawn) showed an inhibition of -1.65%.
With `COCCNC(=O)c1cn2cc(C)ccc2n1` the inhibition was -7.5%.
Work on `COc1cccc(Nc2ncc3c(n2)CCN(Cc2ccc(F)c(F)c2)C3)c1` yielded an inhibition of 33.9%.
In the case of `Cc1ccc(CNC(=O)N2CCCC(C)(C(=O)NCc3ccccc3)C2)cc1` (stereo not drawn), the inhibition is reported as 0.08%.
In the case of `Cc1nc(-c2ccc(C(=O)Nc3ccc(C)c(F)c3)cc2)cs1`, the inhibition is reported as -6%.
Work on `COc1ccc(S(=O)(=O)N=C2C=C(Br)C(=O)c3ccccc32)cc1` yielded an inhibition of 31%.
For `CC1=C(C#N)c2nc(N)c(C#N)c(C)c2/C1=C/c1ccccc1[N+](=O)[O-]`, the inhibition was 16%.
`Cc1cccc(NC(=O)C2CCN(C(=O)c3ccc(F)cc3)CC2)c1` was tested, and the inhibition was -0.6%.
Work on `COc1ccccc1Nc1cc(C)nc2ccc(Cl)cc12` yielded an inhibition of 0%.
With `COc1ccc2oc(-c3ccc(NC(=O)c4cccc(Br)c4)cc3)nc2c1` the inhibition was 34%.
`COc1ccccc1Oc1ncnc2scc(-c3ccc(F)cc3)c12` gave an inhibition of -1%.
For `CN(C)c1ccc(CCCNC(=O)C23CC4CC(CC(C4)C2)C3)cc1`, the inhibition was 1.3%.
In the case of `COc1ccc(C2CC(c3ccccc3F)=NN2C(=O)CN2CCOCC2)cc1` (stereo not drawn), the inhibition is reported as 50.5% (active).
`CC(C)Cn1cc2c3c(cccc31)CN(C(=O)Nc1ccc(F)cc1)CC2` gave an inhibition of 0.25%.
In the case of `COc1ccc(C2=NN3C(C2)c2ccccc2OC3c2cccc([N+](=O)[O-])c2)cc1` (stereo not drawn), the inhibition is reported as 10%.
Work on `COc1cccc(CC(=O)N2CCCC2c2cccc(F)c2)c1` (stereo not drawn) yielded an inhibition of 15%.
In the case of `c1csc(CN2CCN(c3cnn4cnnc4c3)CC2)c1`, the inhibition is reported as 0.4%.
In the case of `COc1ccc(-c2cc3nc4c(c(=O)n3[nH]2)CCN(C(=O)c2ccccc2C)C4)cc1`, the inhibition is reported as 65.3% (active).
`Cc1ccc(N2CCC(C(=O)NCc3ccc(F)cc3)C2=O)cc1Cl` (stereo not drawn) gave an inhibition of -0.5%.
Work on `CNC(=O)C(=O)Nc1ccc(OC)cc1` yielded an inhibition of 2%.
Compound `CNC(=O)c1ccc2c(c1SC)C(=O)c1ccccc1C2=O` has an inhibition of -3%.
In the case of `CCOc1cccc2c1OC(c1cccc(OC)c1OC)N1N=C(c3ccc(C)o3)CC21` (stereo not drawn), the inhibition is reported as 67% (active).
`COc1cc(OC)c(OC)cc1/C=C1/CC/C(=C\c2cc(OC)c(OC)cc2OC)C1=O` gave an inhibition of 23%.
`O=C(Nc1ccc(N2CCCCC2)nc1)C1CC1` showed an inhibition of -1%.
`CC(=O)NCc1cnn(-c2ccc(C(=O)Nc3ccccc3)cc2)c1` was tested, and the inhibition was -1.5%.
Work on `O=C(Nc1ccc(Cl)cc1)c1cc2n(n1)C(C(F)(F)F)CC(c1cccs1)N2` (stereo not drawn) yielded an inhibition of -2%.
`CCCN1CCn2cc(C(=O)NCc3cccc(OC)c3)nc2C1` showed an inhibition of 4.35%.
For `CC(C)C(=O)N(C)CC(=O)N1N=C(c2ccccc2Cl)CC1c1ccc(F)cc1` (stereo not drawn), the inhibition was 57% (active).
`C=C(C)CN(CC)Cc1cccc(OC)c1OC` gave an inhibition of -4.5%.
`C=CCOc1ccc(/C=C2/C(=O)ON=C2C)cc1OCC` was tested, and the inhibition was 89% (active).
With `O=C(Nc1ccc(F)cc1)c1cc(S(=O)(=O)NCCc2ccc(Cl)cc2)ccc1F` the inhibition was 61% (active).
Work on `COc1cc(/C=C2/C(=O)N(c3ccc(C(=O)O)cc3)N=C2C)ccc1O` yielded an inhibition of 13%.
With `CC1CCN(c2ccc(N)cc2)CC1` the inhibition was 79.6% (active).
For `Cc1ccc2nc(NCc3ccccc3)c(C=Nc3ccccc3)c(=O)n2c1`, the inhibition was 6%.
Compound `CCc1ccc(S(=O)(=O)N=C2C=C(Br)C(=O)c3ccccc32)cc1` has an inhibition of 38%.
For `Cc1ccccc1-n1nc2c(c1NC(=O)/C=C/c1ccco1)CSC2`, the inhibition was 98% (active).
`Cc1nnc2ccc(NC(=O)NCc3ccc(F)cc3)cn12` gave an inhibition of -6.1%.
